Measurements taken from PubChem BioAssay AID485273 (Sanford-Burnham Center for Chemical Genomics, 2010).
In all, about 330,000 compounds went through this assay and about 1,500 (0.45%) were called active. The list comes from a sample in which actives are over-represented; it also holds similar structures and randomly drawn compounds. Unmarked numbers belong to inactive results. Rule as the data show it: active = inhibition above about 45% (passing the limit was not always enough); inconclusive = no clear call, values can overlap the other calls.

The molecules below were run against Ubiquitin-conjugating enzyme E2 N (Homo sapiens) (UniProt P61088) (assay: UBC13 polyubiquitin chain formation inhibitors, primary screen, biochemical, TR-FRET, uHTS (AID 485273)). Conditions: at 20 µM, stronger effect = higher value.
Ubiquitin-conjugating enzyme E2 N (Homo sapiens), sequence (P61088 whole entry, looked up): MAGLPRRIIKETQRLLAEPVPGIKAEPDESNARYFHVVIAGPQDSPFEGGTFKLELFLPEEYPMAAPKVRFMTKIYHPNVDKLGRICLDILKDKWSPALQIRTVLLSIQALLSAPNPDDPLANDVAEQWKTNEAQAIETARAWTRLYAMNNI

Row | Structure (SMILES) | inhibition
1 | Cc1cccc(N(C(=O)c2sc(C)nc2C)C(C(=O)NCC2CCCO2)c2ccccc2)c1 (stereo not drawn) | 2.5%
2 | CC(C)(C)CN1C(=O)C(=O)NC[C@H]1Cc1cccc2ccccc12 | 4%
3 | COc1cc(CNCc2ccc(OC)c3ccccc23)cc(OC)c1OC | 5.5%
4 | Cc1sc2ncnc(N3CCC(C(=O)Nc4ccc(F)cc4Cl)CC3)c2c1C | 17.7%
5 | C#CCNC(=O)C1=C[C@@H](c2ccccc2)[C@H](CCCO)[C@@H](OCC)O1 | 0.9%
6 | O=C(COC(=O)Cn1cnc2ccccc2c1=O)NCc1ccccc1Cl | 45.4% (active)
7 | CC1CCCN(C(C(=O)Nc2ccc(C(C)C)cc2)c2ccc3c(c2)OCO3)C1 (stereo not drawn) | 9%
8 | CCc1c(C)nc(SCC(=O)NC2CCCC2)[nH]c1=O | -1.8%
9 | Cn1cc(S(=O)(=O)Nc2ccc(Cl)cc2Cl)c(=O)n(C)c1=O | -9.5%
10 | C/C(=N\NC(=O)OC(C)(C)C)c1ccc[nH]1 | 0.6%
11 | CCCC[C@@H]1CN=C(N)N1CCc1cc(C(F)(F)F)cc(C(F)(F)F)c1 | 66.9% (active)
12 | COc1ccc(-n2nc(C(=O)Nc3cc(OC)c(OC)c(OC)c3)c3ccccc3c2=O)c(OC)c1 | 21.2%
13 | CN(C)CCCN(C(=O)c1ccc(S(=O)(=O)N2CCCCCC2)cc1)c1nc2ccc(Br)cc2s1 | 67% (active)
14 | CCOC(=O)c1ccc(NC(=O)c2nc[nH]c2C(=O)NCc2ccccc2)cc1 | 65% (active)
15 | O=C(NNC(=O)c1ccc(Cl)nc1)c1ccc(Br)cc1 | 6.7%
16 | O=C(Nc1ccc(S(=O)(=O)Nc2nccs2)cc1)c1cc(-c2ccncc2)nc2ccccc12 | -11.2%
17 | CCOc1ccc(N(C(=O)c2snc(C(N)=O)c2N)C(C(=O)NCC2CCCO2)c2c[nH]c3ccccc23)cc1 (stereo not drawn) | 89.4% (active)
18 | CC(C)(C)c1ccc(S(=O)(=O)N2CCN(C(=O)c3ccc4c(c3)C(=O)N(Cc3ccncc3)C4=O)CC2)cc1 | 6.4%
19 | COC(=O)c1cc(-c2cccs2)nc2ccccc12 | 45.2% (active)
20 | CCOC(=O)c1ccc(NC(=O)CCn2c(=O)oc3ccccc32)cc1 | 4.5%
21 | COc1ccc(S(=O)(=O)N2CCC(C(=O)OCC(=O)c3ccccc3)CC2)cc1[N+](=O)[O-] | -5.5%
22 | COC(=O)C(C)Oc1ccc2c(-c3cccc([N+](=O)[O-])c3)cc(=O)oc2c1 (stereo not drawn) | -16.8%
23 | CCC(C(=O)NC1CCCC1)N(C(=O)c1snc(C(N)=O)c1N)c1ccc2c(c1)OCCO2 (stereo not drawn) | 86.7% (active)
24 | Cc1ccc(Oc2cc(NC(=O)CCCn3nc(C)c([N+](=O)[O-])c3C)cc([N+](=O)[O-])c2)cc1 | -3.8%
25 | CC(Sc1nnnn1C1CCCCC1)C(=O)O (stereo not drawn) | -4.9%

Row | Structure (SMILES) | inhibition
26 | Nc1nc(SCC(=O)NN(c2ccccc2)c2ccccc2)n[nH]1 | -4.6%
27 | O=C(CCn1c(=O)oc2ccccc21)Nc1ccon1 | -0.5%
28 | CCc1ccc(NC(=O)C(C)OC(=O)/C=C/c2cccc([N+](=O)[O-])c2)cc1 (stereo not drawn) | -15.4%
29 | Cc1nn(CCCC(=O)NCc2ccccc2Cl)c(=O)c2nccn12 | -2.4%
30 | CCOc1ccc(Nc2nc(Cc3nnc(SCC(=O)c4ccc(C)cc4)o3)cs2)cc1 | 1.3%
31 | C#CCOCCOCCOCCNc1nc(N2CCN(C(=O)[C@H](C(C)C)n3cc(CCO)nn3)CC2)nc(N2CCN(C(=O)[C@H](C(C)C)n3cc(CCO)nn3)CC2)n1 | -11.8%
32 | O=C(NCc1csc(-c2cccs2)n1)C1CC1 | -1.3%
33 | CC(=O)c1cccc(NC(=O)C2CCCN2S(=O)(=O)c2cccc3nsnc23)c1 (stereo not drawn) | -4.7%
34 | CC1(C)CC(=O)C(C2=NC(C)(C)Cc3ccccc32)=C(O)C1 | -11%
35 | CN1CCN(CCCNC(=O)c2ccc(/C=C3\Oc4ccccc4N(Cc4ccc(Cl)cc4)C3=O)cc2)CC1 | 80.8% (active)
36 | O=C1CC(Cc2ccc(Cl)cc2)C(=O)N1c1cc(Cl)ccn1 (stereo not drawn) | 0%
37 | COc1cccc(OC)c1C(=O)Nc1ccc2c(c1)n(C)c(=O)n2C | 1.6%
38 | CCN(CC(=O)NCc1cccs1)C(=O)c1cccc(S(=O)(=O)Nc2ccccc2OC)c1 | 49.7% (active)
39 | CCOC(=O)C1CCN(Cc2coc3ccc(Cl)cc3c2=O)CC1 | -15.5%
40 | N[C@@H](Cc1ccccc1)C(=O)N1CCC(C(=O)NCC(=O)Nc2ccc(F)cc2)CC1 | -7.5%
41 | O=c1c2c(ncn1Cc1ccccc1)nc1n2CCC1 | 1.8%
42 | O/N=C(\C[n+]1ccccc1)c1ccc(Br)cc1 | -4.7%
43 | CCCCCN(C(=O)CCC(=O)OCC(=O)NCc1ccc(OC)cc1)c1c(N)n(CCCC)c(=O)[nH]c1=O | 2.5%
44 | C=CCSC1=C(C#N)C(c2cc(Br)c(O)c(OC)c2)CC(=O)N1 (stereo not drawn) | 1.6%
45 | Cc1ccc(C)c(NC(=O)C(c2ccccc2)N2CCN(CC(=O)NC3CC3)CC2)c1 (stereo not drawn) | 2.6%
46 | CCCCN(C)CCCNC(=O)c1cc(-c2cccs2)nc2ccccc12 | 48.3% (active)
47 | Cc1nc(N2CCOCC2)c2c(C)c(C(=O)Nc3ccc(C(F)(F)F)cc3)sc2n1 | 5.6%
48 | CC(c1ccco1)N(C(=O)COc1ccccc1[N+](=O)[O-])c1ccccn1 (stereo not drawn) | -13.5%
49 | O=C(O)c1ccc(F)c(S(=O)(=O)Nc2ccccc2)c1 | 4%
50 | Cc1cccc(C)c1OCC(O)CN1CCCCC1 (stereo not drawn) | 11.2%

Row | Structure (SMILES) | inhibition
51 | COc1ccc(OC)c(-c2csc(NC(=O)C3=NNC(=O)CC3)n2)c1 | -3.9%
52 | Cc1cccc(CNS(=O)(=O)c2ccc(-c3cnc(C4CC4)o3)cc2)c1 | -0.4%
53 | CCN(CC)CCNC(=O)c1ccc(NC(=O)c2cc(-c3ccncc3)nc3ccccc23)cc1 | 89.7% (active)
54 | O=C1CCNCCN1[C@H](CO)Cc1ccccc1 | -4.8%
55 | COc1ccc(/C=N\NC(=O)c2sc(N)nc2C)cc1OC | 102% (active)
56 | NC1=NC[C@@H](Cc2ccc(O)cc2)N1CC1CCCCC1 | 17.3%
57 | CC(CC(=O)N1CCN(c2ccccc2)CC1)c1ccccc1 (stereo not drawn) | 9.2%
58 | COCCCNC(=O)Cn1cc(C(=O)C2CC2)c2ccccc21 | 11.8%
59 | COc1ccccc1C(=O)OCC(=O)NCCNC(=O)COC(=O)c1ccccc1OC | 5.1%
60 | O=S(=O)(Cc1cc(Sc2ccccc2)nc(-c2ccccc2)n1)c1ccccc1 | -3.4%
61 | Cc1ccc(-c2noc(CCC(=O)Nc3ccccc3N3CCN(C)CC3)n2)cc1 | 71.9% (active)
62 | CCCC[C@@H]1CN=C(N)N1CCc1cccc(F)c1 | 13.5%
63 | COc1ccc(C(CNC(=O)c2ccc(S(=O)(=O)Nc3ccccc3C)cc2)N2CCOCC2)cc1 (stereo not drawn) | -1.4%
64 | COC(=O)c1ccc(CSc2ccc3nnc(-c4ccccc4)n3n2)o1 | 14.2%
65 | CC(=O)c1ccc(OCCN2CCOCC2)cc1 | -16.1%
66 | C#CCOCCOCCOCCNc1nc(N2CCN(C(=O)[C@H](CCC(=O)O)n3cc(C(N)CO)nn3)CC2)nc(N2CCN(C(=O)[C@H](CCCCN)n3cc(C(N)CC(C)C)nn3)CC2)n1 (stereo partly drawn) | -3.6%
67 | COc1ccc(C)cc1S(=O)(=O)N(CC(=O)Nc1cccc([N+](=O)[O-])c1)c1ccc(C)cc1 | -5.5%
68 | CCCOc1ccc(Cl)cc1Nc1nc(NCCO)nc(N2CCCC2)n1 | 60.4% (active)
69 | COc1cc(NC(=O)c2ccc(CNc3c(N4CCCC4)c(=O)c3=O)cc2)cc(OC)c1OC | -3.8%
70 | O=C(CSc1n[nH]c(-c2cccnc2)n1)Nc1ccnc2ccccc12 | 21.1%
71 | COc1ccc(S(=O)(=O)NNC(=O)Nc2ccc(C)cc2)c(OC)c1 | -8.1%
72 | CCCS(=O)(=O)Nc1c(C(=O)O)[nH]c2ccccc12 | 8.6%
73 | C#CCOCCOCCOCCNc1nc(N2CCN(C(=O)[C@H](CO)n3cc([C@@H](N)C(C)C)nn3)CC2)nc(N2CCN(C(=O)[C@H](CCC(=O)O)n3cc([C@@H](N)[C@H](C)CC)nn3)CC2)n1 | 8.2%
74 | COCc1cc(=O)[nH]c2cc(NC(=O)C(F)(F)F)c(C)cc12 | 8.5%
75 | CN(CCc1ccccn1)C(=O)c1ccc(OC2CCN(Cc3ccccn3)CC2)cc1 | 1.2%

Row | Structure (SMILES) | inhibition
76 | CCN(CC)C(=O)CC(c1ccc2c(c1)OCO2)c1c(OC)cc(OC)c2c(-c3ccccc3)cc(=O)oc12 (stereo not drawn) | 8.8%
77 | CN1CCN(C(=O)CCc2nc(-c3ccc(Cl)cc3)no2)CC1 | -0.3%
78 | O=C1OC(OC(=O)c2ccccc2Br)C(N2CCOCC2)=C1Cl (stereo not drawn) | 15.6%
79 | CCOC(=O)c1ccc(COC(=O)CCc2nc(-c3ccccc3)c(-c3ccccc3)o2)cc1 | -0.9%
80 | Cc1cccc(Cn2cnc3c(N)c(C)c(C)cc32)c1 | 3.8%
81 | OC(CNCCc1ccc(Cl)cc1Cl)COc1ccccc1 (stereo not drawn) | 23%
82 | CN(C)CCCN(C(=O)c1ccc(S(=O)(=O)N2CCCCCC2)cc1)c1nc2cc3c(cc2s1)OCCO3 | 85.8% (active)
83 | c1ccc(C[C@H]2CNCCN2CCC23CC4CC(CC(C4)C2)C3)cc1 | 55.8% (active)
84 | FC(F)Oc1ccccc1C1CC(c2ccc(Br)s2)Nc2ncnn21 (stereo not drawn) | -2.2%
85 | Cc1cccc(-n2cnc(C(=O)Nc3cccnc3)c2)n1 | -3.6%
86 | C=CCn1c(Oc2ccc(C(=O)OC)cc2)nc2c1c(=O)n(C)c(=O)n2C | -13%
87 | O=C(NNC(=S)Nc1ccccc1)c1cccc(S(=O)(=O)N2CCOCC2)c1 | -21.6%
88 | Cc1ccccc1OCC(O)CN1CCN(c2ccccn2)CC1 (stereo not drawn) | 0.6%
89 | Cc1ccc(C(C(=O)NCC2CCCO2)N(C(=O)c2snc(C(N)=O)c2N)c2ccc(C(C)C)cc2)o1 (stereo not drawn) | 45.7% (active)
90 | CCOC(=O)C1(CCOc2ccccc2)CCN(Cc2cc(OC)c(O)cc2Cl)CC1 | 12%
91 | CCN(CC(=O)NCc1cccs1)C(=O)c1ccc(OC)c(S(=O)(=O)N2CCOCC2)c1 | -0.3%
92 | C#CCOCCOCCOCCNc1nc(N2CCN(C(=O)C([C@@H](C)CC)n3cc(C(N)COC(=O)C(F)(F)F)nn3)CC2)nc(N2CCN(C(=O)[C@H](Cc3ccc(O)cc3)n3cc(C(N)[C@H](C)CC)nn3)CC2)n1 (stereo partly drawn) | 37.1%
93 | FC(F)(F)c1ccnc(Oc2ccc(C3=NCCS3)cc2)c1 | 7.6%
94 | CCn1c(CNC(=O)c2cc(OC)c(OC)c(OC)c2)cc2cc(C)ccc21 | 5.6%
95 | CSCCC(NC(=O)c1ccc(Cl)cc1Cl)C(=O)NNC(=O)c1csc(N2CCOCC2)n1 (stereo not drawn) | 58.4% (active)
96 | CCCCNC(=S)N/N=C1\CCCCc2ccccc21 | 0.6%
97 | CC(C)Cc1oc(C(=O)O)cc1CN | -1.6%
98 | CC(=O)c1ccc(NC(=O)c2sc3nc4n(c(=O)c3c2C)CCCCC4)cc1 | -6.8%
